Laboratory results as given in the supplement of paper PMC10338343.
± gives the standard deviation.

What was measured:
[1] = system: MILI (PIWIL2) piRISC loaded with L1MC piRNA (26 nt); experiment: pre-steady-state target cleavage rate (min^-1); guide: L1MC piRNA 5'p-UAACUAAAUACUAUGCAAGCUGUAGG; higher = faster piRNA-guided slicing of the target; details: auxiliary factor: 500 nM mouse GTSF1
In short: (§1)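 Sequencing of uncleaved targets, normalised to depth and to weakly complementary targets, was the readout of this Cleave-'n-Seq assay. A transcribed, DNA-blocked target RNA library (0.1 nM) was mixed with 1 nM active affinity-purified piRISC carrying one synthetic guide, with or without 500 nM GTSF1 partner protein, in HEPES–potassium acetate buffer at 33 °C for 0–8 or 0–960 min. Three trials were pooled, k3 was capped at 0.0001 min^-1, and a burst-and-steady-state fit gave the pre-steady-state cleavage rate.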

[2] = system: EfPiwi piRISC loaded with L1MC piRNA (26 nt); experiment: pre-steady-state target cleavage rate (min^-1); auxiliary factor: 500 nM Ephydatia muelleri Gtsf1; guide: L1MC piRNA 5'p-UAACUAAAUACUAUGCAAGCUGUAGG; MIWI and MILI are mouse PIWI proteins and EfPiwi is from a freshwater sponge; tags in brackets are library labels; higher = faster piRNA-guided slicing of the target
In short: as §1

Row | Sequence | pre-steady-state target cleavage rate [1] | pre-steady-state target cleavage rate [2]
1 | UCCUCCUACAGCUUGCAUAGUAAUAAGUUA | 0.129 ± 0.021 | 0.0073 ± 0.004
2 | UCCUCCUACAGCUUGCAUAGUAUAAAGUAA | 0.0819 ± 0.019 | 0.0031 ± 0.0024
3 | UCCUCCUACAGGAUGCAUAGUAUUUAGAAA | 0.0838 ± 0.015 | 0.00396 ± 0.0014
4 | UCCUGGAUGAGCUUGCAUAGUAUUUAGAAA | 0.119 ± 0.03 | 0.00648 ± 0.0025
5 | UCCUGGUACACCUUGCAUAGUAUUUAGAAA | 0.13 ± 0.043 | 0.0037 ± 0.0035
6 | UCCUCCUACAGCAUCCAUAGUAUUUAGUUA | 0.175 ± 0.042 | 0.00359 ± 0.0017
7 | UCCUGGUACAGGUUGCAUAGUAUUUAGAUA | 0.195 ± 0.054 | 0.00271 ± 0.0024
8 | UCCUGGUACAGCUUGCAUAGUAUUUUGUAA | 0.03 ± 0.0099 | 0.00379 ± 0.0027
9 | UCCUGGAACAGCUUGCAUAGUAUUUAGAAA | 0.0838 ± 0.015 | 0.00395 ± 0.0012
10 | UCCUCCUAGAGCUUGCAUAGAAUUUAGUUA | 0.0513 ± 0.0099 | 0.00468 ± 0.0013
11 | UCCUCCUAGAGCUUGCAUAGUAUUAAGUUA | 0.279 ± 0.035 | 0.00604 ± 0.0026
12 | UCCUGGAACAGCUUGCAUAGUAAUUAGAUA | 0.0936 ± 0.022 | 0.00318 ± 0.0015
13 | UCCUGGUACACCUUGCAUAGUAUUAAGUUA | 0.218 ± 0.066 | 0.00356 ± 0.0032
14 | UCCUGGUACAGCUUGCAUAGUAUUAACUUA | 0.0223 ± 0.0097 | 0.0032 ± 0.0024
15 | UCCUGGAUGAGCUAGCAUAGUAUUUAGAUA | 0.168 ± 0.028 | 0.00406 ± 0.002
16 | UCCUGCUACAGCUUGCAUAGUAAUUUGUUA | 0.245 ± 0.053 | 0.00579 ± 0.002
17 | UCCUGGAUCAGCUAGCAUAGUAUUUAGAAA | 0.139 ± 0.016 | 0.0036 ± 0.0022
18 | UCCUGGAUCAGCUUGCAUAGUAUUGAGUUA | 0.227 ± 0.039 | 0.00662 ± 0.0024
19 | UCCUGGUACAGCUUGCAUAGUAUUAACAAA | 0.0231 ± 0.0084 | 0.00261 ± 0.0023
20 | UCCUCCUAGAGCUUGCAUAGUAUUUUGUUA | 0.251 ± 0.029 | 0.006 ± 0.0024

Row | Sequence | pre-steady-state target cleavage rate [1] | pre-steady-state target cleavage rate [2]
21 | UCCUGGAUGUGGAUGCAUAGUAUUUAGAAA | 0.013 ± 0.0055 | 0.00388 ± 0.0027
22 | UCCUGCUACAGCUUGCAAAGUAUUUAGAAA | 0.159 ± 0.033 | 0.00352 ± 0.002
23 | UCCUCCUACAGCUUGCAAAGUAUUUUCAAA | 0.0849 ± 0.023 | 0.00286 ± 0.0028
24 | UCCUCCUACACCUUGCAUAGUAUUAAGUUA | 0.178 ± 0.036 | 0.00451 ± 0.0025
25 | UCCUGGUACACCUUGCAUAGUAUUUAGAUA | 0.0475 ± 0.016 | 0.00278 ± 0.0024
26 | UCCUGGAACAGCUUGCAUAGUAUUUGUUA | 0.0747 ± 0.021 | 0.00531 ± 0.0019
27 | UCCUCCUACAGCUUGCAUAGUAUUGAGUUA | 0.133 ± 0.026 | 0.00534 ± 0.002
28 | UCCUGCUACAGCUUGCAUAGAAUUUAGAUA | 0.0657 ± 0.021 | 0.00319 ± 0.0012
29 | UCCUCCUACAGCUUGCAUAGUUUUAAGUUA | 0.0543 ± 0.012 | 0.00431 ± 0.0024
30 | UCCUCCUACAGCUUGCAAAGUAUUUAGAAA | 0.0823 ± 0.015 | 0.00344 ± 0.0017
31 | UCCUGCAACAGCUUCCAUAGUAUUUAGUUA | 0.112 ± 0.03 | 0.00273 ± 0.0014
32 | UCCUGGAACAGCUUGCAUAGUAUAAUGUUA | 0.0834 ± 0.018 | 0.00416 ± 0.0026
33 | UCCUGCUACAGCUUGCAGUAGUAUUUAGUUA | 0.00973 ± 0.0053 | 0.0051 ± 0.0024
34 | UCCUGCUACAGCUAGCAUAGAAUUUAGUUA | 0.0821 ± 0.018 | 0.00327 ± 0.0022
35 | UCCUGCAACAGCUUGCAUAGUAUUUUGUUA | 0.179 ± 0.023 | 0.00469 ± 0.0013
36 | UCCUCCUAGAGCUUGCAUAGUAUUUAGAAA | 0.069 ± 0.016 | 0.00517 ± 0.0019
37 | UCCUGGAUGUCCUUGCAUAGUAUUUAGUCA | 0.0898 ± 0.017 | 0.00415 ± 0.004
38 | UCCUGCUACAGCUUGCAUUAGUAUUUAGUUA | 0.017 ± 0.007 | 0.00378 ± 0.003
39 | UCCUGGAACACGAUGCAUAGUAUUUACAAA | 0.0623 ± 0.018 | 0.00408 ± 0.0037
40 | UCCUGGAUCAGCUUGCAAAGUAUUUACAAA | 0.0432 ± 0.012 | 0.00563 ± 0.0037

Row | Sequence | pre-steady-state target cleavage rate [1] | pre-steady-state target cleavage rate [2]
41 | UCCUGCUACACCUUCCAUAGUAUUUAGUUA | 0.0271 ± 0.013 | 0.00334 ± 0.0022
42 | UCCUGGAAGUGCUUGCAUAGUAUUUAGUAA | 0.136 ± 0.022 | 0.00343 ± 0.0027
43 | UCCUCCUACAGCAUGCAUAGUAUUUACAAA | 0.205 ± 0.037 | 0.00397 ± 0.0026
44 | UCCUCGUACAGCUUGCAUAGUAUUUUCAAA | 0.0759 ± 0.02 | 0.0038 ± 0.0029
45 | UCCUGGAACAGCUUGCAUUGUAUUUAGAAA | 0.115 ± 0.028 | 0.00376 ± 0.0021
46 | UCCUGGAUGUCCUUGCAUAGUAUUUGAGUUA | 0.169 ± 0.043 | 0.00517 ± 0.0037
47 | UCCUCCUACAGCUUGCAUUGUAUUUAGAAA | 0.0778 ± 0.019 | 0.00363 ± 0.0015
48 | UCCUGGAACAGCUUGCAUAGUAUUAUGAAA | 0.0563 ± 0.02 | 0.00336 ± 0.0021
49 | UCCUGCUACAGCUUGCAUAGUUUUUUGUUA | 0.112 ± 0.028 | 0.00384 ± 0.0021
50 | UCCUCCUACUGCUUGCAUAGUAUUUAGAUA | 0.085 ± 0.015 | 0.0056 ± 0.0026
51 | UCCUGGUACUGCUUGCAUAGUAUUUAGUAA | 0.0986 ± 0.018 | 0.00428 ± 0.0018
52 | UCCUGCUACAGCUUGCAUAGAAUUUAGAAA | 0.0373 ± 0.015 | 0.00251 ± 0.0016
53 | UCCUGGUACAGCUUGCAUAGUAUUUAGAAA | 0.162 ± 0.03 | 0.00435 ± 0.0017
54 | UCCUGGAACAGCUUGCAUACUAUUAAGUUA | 0.0333 ± 0.012 | 0.00246 ± 0.0024
55 | UCCUCCUACAGCUUGCAUAGUAAAAAGAAA | 0.075 ± 0.02 | 0.00287 ± 0.0026
56 | UCCUGGAUGAGCUUGCAAUAGUAUUUAGUUA | 0.00505 ± 0.0031 | 0.00597 ± 0.003
57 | UCCUGCUACAGCUUGCAUAGUUUUUUCAAA | 0.0433 ± 0.014 | 0.00248 ± 0.0022
58 | UCCUGCAACAGCUUGCAUAGAAUUUAGUUA | 0.0925 ± 0.023 | 0.00434 ± 0.0021
59 | UCCUCCAACAGCUUCCAUAGUAUUUAGUUA | 0.0545 ± 0.017 | 0.00439 ± 0.0021
